Out of some 5,500 compounds screened, about 2,000 (36%) were called active. About 18% were inconclusive and are not listed. No stated cut-off is given here; in the data, active means normalized growth mostly below about 0.91 (no sharp cut-off); inconclusive means no clear call, values can overlap the other calls; inactive means mostly above about 0.92. The list shows a part of the results.
Assay: chemical genetic growth profiling, strain panel (AID 1159580);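 further: tested at 20 µM; growth read once vehicle control cultures reached saturation at 30 °C; 1 = growth at the plate median or of vehicle wells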
Details: S. cerevisiae deletion strains, growth OD

Measured: normalized growth

NNC(N)=O
inactive: locus YAL013W, strain DEP1, stronger effect = lower value 1.03 | locus YAL040C, strain CLN3, stronger effect = lower value 1.01 | locus YCL061C, strain MRC1 (second series), stronger effect = lower value 1.01 | locus YDR363W, strain ESC2, stronger effect = lower value 1.02 | locus YER002W, strain NOP16, stronger effect = lower value 1.01 | locus YGR229C, strain SMI1, stronger effect = lower value 1.03 | locus YJR075W, strain HOC1, stronger effect = lower value 1.02 | locus YMR307W, strain GAS1, stronger effect = lower value 0.998 | locus YNL175C, strain NOP13, stronger effect = lower value 1.01 | locus YNL197C, strain WHI3, stronger effect = lower value 1 | locus YNL224C, strain SQS1, stronger effect = lower value 1 | locus YNL322C, strain KRE1, stronger effect = lower value 1.03 | locus YOR083W, strain WHI5 (second series), stronger effect = lower value 1 | locus YPL055C, strain LGE1, stronger effect = lower value 1.05

From PubChem BioAssay AID1159580 (chemical genetic matrix, 2015)
